# From PubChem BioAssay (EPA / NIEHS)
# “And” between values parts separate entries of the source, which are not always exact repeats. Equal values may be shown once. Where a structure was tested more than once in an assay, its records may differ in their call. The source made the active and inactive calls. The calls were made as follows: active = hit-call score of the fitted dose curve at least 0.9, where 1 is the maximum; inactive = score below 0.9.
# Target: Heat shock factor protein 1 (Homo sapiens) (UniProt Q00613)
# Experiment: ATG_HSE_CIS: Attagene CIS-FACTORIAL HepG2 Assay for human Heat Shock Transcription Factor 1 (HSE) (AID 2282953)
# Details: HepG2 HSE cis-reporter, Attagene RNA transcription; actives raise or lower the signal
# Summary of the method: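 Liver-derived HepG2 cells carry transiently introduced multiple reporter units governed by cis promoters. Reporter RNA measured 24 h post-dose through reverse transcription, PCR amplification, fluorescent labelling and capillary electrophoresis, normalised to DMSO.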
# Heat shock factor protein 1 (Homo sapiens), sequence (Q00613 whole entry, looked up): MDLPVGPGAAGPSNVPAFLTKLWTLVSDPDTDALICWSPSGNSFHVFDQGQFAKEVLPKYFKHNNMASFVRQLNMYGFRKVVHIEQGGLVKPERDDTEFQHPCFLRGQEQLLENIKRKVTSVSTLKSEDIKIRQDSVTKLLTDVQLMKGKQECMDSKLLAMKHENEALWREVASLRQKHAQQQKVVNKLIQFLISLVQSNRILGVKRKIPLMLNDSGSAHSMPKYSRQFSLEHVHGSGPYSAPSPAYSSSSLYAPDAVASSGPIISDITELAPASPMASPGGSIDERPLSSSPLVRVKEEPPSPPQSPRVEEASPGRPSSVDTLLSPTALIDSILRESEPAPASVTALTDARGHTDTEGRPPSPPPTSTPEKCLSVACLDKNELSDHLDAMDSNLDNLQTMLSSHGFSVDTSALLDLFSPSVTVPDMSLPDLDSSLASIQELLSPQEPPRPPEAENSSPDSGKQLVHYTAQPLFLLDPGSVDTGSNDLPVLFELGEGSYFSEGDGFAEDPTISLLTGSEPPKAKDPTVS
SMILES,outcome,AC50
CC(C#N)CCC#N (stereo unspecified),inactive,–
CN(C)N=O,inactive,–
Cc1ccc(N)cc1Cl,inactive,–
Oc1cccc2cccnc12,inactive,–
O=C(O)C(F)(F)C(F)(F)C(F)(F)C(F)(F)C(F)(F)C(F)(F)C(F)(F)C(F)(F)C(F)(F)C(F)(F)F,inactive,14.9 µM (active)
CC(C)(OO)c1ccccc1,inactive,–
CC(C)(C)c1cc(O)ccc1O,–,187 µM (active)
COP(=S)(OC)Oc1ccc(Sc2ccc(OP(=S)(OC)OC)cc2)cc1,–,27 µM (active)
CC(C)c1cccc(C(C)C)c1O,inactive,–
O=[N+]([O-])c1ccc(O)c([N+](=O)[O-])c1,inactive,–
COC(=O)c1sccc1S(=O)(=O)NC(=O)Nc1nc(C)nc(OC)n1,inactive,–
CC1(C)CCC(Cc2ccc(Cl)cc2)C1(O)Cn1cncn1 (stereo unspecified),inactive,–
COC[C@H](C)N(C(=O)CCl)c1c(C)csc1C,inactive,–
CCOC(=O)Nc1cccc(OC(=O)Nc2ccccc2)c1,inactive,–
ClCc1ccccn1,inactive,–
CCCCP(CCCC)CCCC,inactive,–
O=C(Cl)c1ccc(Cl)cc1,inactive,–
CC1CN1P(=O)(N1CC1C)N1CC1C (stereo unspecified),inactive,–

SMILES,outcome,AC50
O=P(O)(O)CN(CP(=O)(O)O)CP(=O)(O)O,inactive,–
CCOP(=O)(CN(CCO)CCO)OCC,inactive,–
CC(C)c1ccc(CO)cc1,inactive,–
C[C@]12CCC(=O)C[C@@H]1CC[C@@H]1[C@@H]2CC[C@]2(C)[C@@H](O)CC[C@@H]12,inactive,–
ClC1(Cl)C2(Cl)C3(Cl)C4(Cl)C(Cl)(Cl)C5(Cl)C3(Cl)C1(Cl)C5(Cl)C24Cl (stereo unspecified),inactive,–
Nc1ccc(N=Nc2ccc(-c3ccc(N=Nc4c(S(=O)(=O)O)cc5cc(S(=O)(=O)O)c(N=Nc6ccccc6)c(O)c5c4N)cc3)cc2)c(N)c1,inactive,–
Cc1ccccc1N,inactive,–
CC(=[OH+])/C=C(/C)[O-].CC(=[OH+])/C=C(/C)[O-].CC(=[OH+])/C=C(/C)[O-].[Fe],inactive,–
Fc1ccc(C2(Cn3cncn3)OC2c2ccccc2Cl)cc1 (stereo unspecified),inactive,–
O=[N+]([O-])c1c(Cl)c(Cl)cc(Cl)c1Cl,inactive,–
C=C(C)C(=O)[O][Sn]([CH2]CCC)([CH2]CCC)[CH2]CCC,–,0.68 µM (active)
Cc1cc(Cl)ccc1O[C@H](C)C(=O)O,inactive,–
CCC(C)c1cccc(C(C)CC)c1O (stereo unspecified),inactive,–
O=c1[nH]c(=O)[nH]c(=O)[nH]1,inactive,–
C1CCC(NC2CCCCC2)CC1,inactive,–
Cc1cc(=O)[nH]o1,inactive,–
O=C/C=C/c1ccccc1,inactive,–
COP(=S)(OC)Oc1c(Cl)cc(C)cc1Cl,inactive,–

# Test system: not listed separately
# Experiment: ATG_MRE_CIS: Attagene CIS-FACTORIAL HepG2 Assay for human Metal Responsive Element (MRE) (AID 2282954)
# Details: HepG2 MRE cis-reporter transcription, Attagene multiplex; actives raise or lower the signal
# Summary of the method: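 After a 24 h chemical exposure, transiently transfected HepG2 cells yield RNA whose reporter sequences are amplified, FAM-labelled and sized by capillary electrophoresis. Curves are fitted bidirectionally relative to DMSO.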
SMILES,outcome,AC50
Cc1ccc(N)cc1Cl,inactive,–
Oc1cccc2cccnc12,inactive,148 µM (active)
O=C(O)C(F)(F)C(F)(F)C(F)(F)C(F)(F)C(F)(F)C(F)(F)C(F)(F)C(F)(F)C(F)(F)C(F)(F)F,–,23.2 µM (active) and 15.5 µM (active)
CC(C)(C)c1cc(O)ccc1O,–,120 µM (active)
COP(=S)(OC)Oc1ccc(Sc2ccc(OP(=S)(OC)OC)cc2)cc1,–,57.7 µM (active)
CC(C)c1cccc(C(C)C)c1O,inactive,–
COC(=O)c1sccc1S(=O)(=O)NC(=O)Nc1nc(C)nc(OC)n1,inactive,–
CC1(C)CCC(Cc2ccc(Cl)cc2)C1(O)Cn1cncn1 (stereo unspecified),inactive,–
CCOC(=O)Nc1cccc(OC(=O)Nc2ccccc2)c1,inactive,–
ClCc1ccccn1,inactive,–
CCCCP(CCCC)CCCC,inactive,–
O=C(Cl)c1ccc(Cl)cc1,inactive,–
CC1CN1P(=O)(N1CC1C)N1CC1C (stereo unspecified),inactive,–
O=P(O)(O)CN(CP(=O)(O)O)CP(=O)(O)O,inactive,–
ClCCBr,inactive,–
Oc1ccc(-c2ccccc2)cc1,–,149 µM (active)
CC(C)c1ccc(CO)cc1,inactive,–
Nc1ccc(N=Nc2ccc(-c3ccc(N=Nc4c(S(=O)(=O)O)cc5cc(S(=O)(=O)O)c(N=Nc6ccccc6)c(O)c5c4N)cc3)cc2)c(N)c1,inactive,–
Fc1ccc(C2(Cn3cncn3)OC2c2ccccc2Cl)cc1 (stereo unspecified),inactive,–
O=[N+]([O-])c1c(Cl)c(Cl)cc(Cl)c1Cl,inactive,–
C=C(C)C(=O)[O][Sn]([CH2]CCC)([CH2]CCC)[CH2]CCC,–,0.412 µM (active)
Cc1cc(Cl)ccc1O[C@H](C)C(=O)O,inactive,–
O=c1[nH]c(=O)[nH]c(=O)[nH]1,inactive,–
C1CCC(NC2CCCCC2)CC1,inactive,–
Cc1cc(=O)[nH]o1,inactive,–
O=C/C=C/c1ccccc1,inactive,–

# Test system: not listed separately
# Experiment: ATG_PBREM_CIS: Attagene CIS-FACTORIAL HepG2 Assay for human Phenobarbital-responsive Enhancer Module (PBREM) (AID 2282955)
# Details: HepG2 PBREM cis-reporter, Attagene multiplexed transcription; actives raise or lower the signal
# Summary of the method: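 Endogenous transcription factor activity was read from reporter transcripts in transiently transfected human HepG2 liver cells after 24 h dosing. RT-PCR products were fluorescently labelled, HpaI-cut and sized by capillary electrophoresis; activity fitted bidirectionally against DMSO baseline.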
SMILES,outcome,AC50
CN(C)N=O,inactive,–
Cc1ccc(N)cc1Cl,inactive,–
Oc1cccc2cccnc12,inactive,–
BrCCBr,inactive,–
O=C(O)C(F)(F)C(F)(F)C(F)(F)C(F)(F)C(F)(F)C(F)(F)C(F)(F)C(F)(F)C(F)(F)C(F)(F)F,inactive,70.8 µM (active)
CC(C)(OO)c1ccccc1,inactive,–
CC(C)(C)c1cc(O)ccc1O,inactive,–
COP(=S)(OC)Oc1ccc(Sc2ccc(OP(=S)(OC)OC)cc2)cc1,–,8.08 µM (active)
CC(C)c1cccc(C(C)C)c1O,inactive,–
O=[N+]([O-])c1ccc(O)c([N+](=O)[O-])c1,inactive,–
COC(=O)c1sccc1S(=O)(=O)NC(=O)Nc1nc(C)nc(OC)n1,inactive,–
CC1(C)CCC(Cc2ccc(Cl)cc2)C1(O)Cn1cncn1 (stereo unspecified),–,24.2 µM (active)
CCOC(=O)Nc1cccc(OC(=O)Nc2ccccc2)c1,inactive,–
ClCc1ccccn1,inactive,–
CC1CN1P(=O)(N1CC1C)N1CC1C (stereo unspecified),inactive,–
ClCCBr,inactive,–
Oc1ccc(-c2ccccc2)cc1,–,176 µM (active)
Nc1ccc(N=Nc2ccc(-c3ccc(N=Nc4c(S(=O)(=O)O)cc5cc(S(=O)(=O)O)c(N=Nc6ccccc6)c(O)c5c4N)cc3)cc2)c(N)c1,inactive,–
Cc1ccccc1N,inactive,–
Fc1ccc(C2(Cn3cncn3)OC2c2ccccc2Cl)cc1 (stereo unspecified),inactive,–
C=C(C)C(=O)[O][Sn]([CH2]CCC)([CH2]CCC)[CH2]CCC,inactive,–
Cc1cc(Cl)ccc1O[C@H](C)C(=O)O,inactive,–
O=c1[nH]c(=O)[nH]c(=O)[nH]1,inactive,–
C1CCC(NC2CCCCC2)CC1,inactive,–
O=C/C=C/c1ccccc1,inactive,–
COP(=S)(OC)Oc1c(Cl)cc(C)cc1Cl,inactive,–
